Source: PubChem BioAssay (Tox21)
“And” between values parts separate entries of the source, which are not always exact repeats. Identical values can stand only once. Records with an inconclusive call do not appear. A call without a number means that no potency is given here. The source made the active and inactive calls. Unless noted, the call rests on the fitted dose curve; in most records, active means well fitted curve in the direction sought with a large enough effect in the repeat runs; inconclusive means weak or mixed curves; inactive means no such curve, though single readings can be large; an effect the other way counts as inactive or inconclusive.

Key:
[1] = molecular target: Acetylcholinesterase (Homo sapiens) (UniProt P22303); experiment: Acetylcholinesterase (AChE) small molecule antagonists: fluorescence cell-based qHTS assay (AID 1347398; calls by dose curve; further: nearly all actives have a fitted effect of over 50% in size); conditions: Potency: AChE activity
Acetylcholinesterase (Homo sapiens), sequence (P22303 whole entry, looked up): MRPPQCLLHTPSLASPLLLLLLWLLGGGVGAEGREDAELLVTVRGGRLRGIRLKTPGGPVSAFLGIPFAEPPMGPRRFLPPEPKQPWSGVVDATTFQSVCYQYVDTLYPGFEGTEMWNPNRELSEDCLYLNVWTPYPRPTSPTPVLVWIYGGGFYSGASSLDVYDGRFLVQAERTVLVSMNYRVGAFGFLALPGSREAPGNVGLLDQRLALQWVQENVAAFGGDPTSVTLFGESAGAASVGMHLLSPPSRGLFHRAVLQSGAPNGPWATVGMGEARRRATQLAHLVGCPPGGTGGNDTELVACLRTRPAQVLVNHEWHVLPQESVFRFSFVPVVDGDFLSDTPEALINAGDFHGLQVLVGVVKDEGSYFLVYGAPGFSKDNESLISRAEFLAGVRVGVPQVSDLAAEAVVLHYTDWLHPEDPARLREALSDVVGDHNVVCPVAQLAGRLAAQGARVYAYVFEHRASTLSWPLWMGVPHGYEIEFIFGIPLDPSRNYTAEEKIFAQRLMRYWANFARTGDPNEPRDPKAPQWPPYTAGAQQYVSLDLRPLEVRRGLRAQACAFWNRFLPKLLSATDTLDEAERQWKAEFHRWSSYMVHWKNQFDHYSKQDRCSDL
Procedure, shortened: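 Human SH-SY5Y cells were plated overnight at 37 C, exposed to compound for 30 min at 37 C, 5% CO2, then given acetylthiocholine plus Thiolite Green for 40 min at room temperature; thiocholine fluorescence (Ex/Em 490/520 nm) reports endogenous AChE activity.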

[2] = molecular target: Acetylcholinesterase (Homo sapiens) (UniProt P22303); experiment: Acetylcholinesterase (AChE) small molecule antagonists: enzyme-based qHTS assay with human liver microsomes (AID 1347399; calls by dose curve; further: nearly all actives have a fitted effect of over 60% in size); conditions: Potency: qHTS inhibition
Procedure, shortened: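 Recombinant human AChE (50 mU/mL in the enzyme mix) and human liver microsomes (0.25 mg/mL final) were preincubated with compound and NADPH (0.25 mg/mL final) for 30 min at 37 C. Acetylthiocholine/DTNB was then added; thiocholine was read colorimetrically after 10 min at room temperature.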

[3] = molecular target: Cytochrome P450 2D6 (Homo sapiens) (UniProt P10635); experiment: Cytochrome P450 Family 2 Subfamily D Member 6 (CYP2D6) small molecule antagonists: luciferase reporter qHTS assay (AID 1671196); further: nearly all actives have a fitted effect of over 50% in size
Cytochrome P450 2D6 (Homo sapiens), sequence (P10635 whole entry, looked up): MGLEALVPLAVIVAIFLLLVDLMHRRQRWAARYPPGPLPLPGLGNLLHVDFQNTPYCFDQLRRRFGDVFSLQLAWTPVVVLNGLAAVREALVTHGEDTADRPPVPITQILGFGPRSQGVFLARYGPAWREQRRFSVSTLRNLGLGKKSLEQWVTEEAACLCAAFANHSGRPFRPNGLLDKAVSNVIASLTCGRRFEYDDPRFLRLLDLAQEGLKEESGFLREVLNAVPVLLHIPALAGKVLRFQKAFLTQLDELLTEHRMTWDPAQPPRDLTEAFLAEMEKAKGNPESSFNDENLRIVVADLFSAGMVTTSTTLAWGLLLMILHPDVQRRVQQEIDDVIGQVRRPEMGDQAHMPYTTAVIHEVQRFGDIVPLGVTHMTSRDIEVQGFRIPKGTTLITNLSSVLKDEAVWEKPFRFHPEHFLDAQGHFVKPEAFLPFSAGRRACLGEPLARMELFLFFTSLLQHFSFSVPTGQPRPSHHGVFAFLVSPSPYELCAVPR
Procedure, shortened: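 Inhibition of CYP2D6 was gauged by loss of luminescence, since light produced tracks the luciferin generated from a proluciferin substrate. A 10 min room-temperature preincubation preceded 1 h NADPH-supported turnover.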

[4] = molecular target: Cytochrome P450 2C19 (Homo sapiens) (UniProt P33261); experiment: Cytochrome P450 Family 2 Subfamily C Member 19 (CYP2C19) small molecule antagonists: luciferase reporter qHTS assay (AID 1671197); further: nearly all actives have a fitted effect of over 65% in size
Cytochrome P450 2C19 (Homo sapiens), sequence (P33261 whole entry, looked up): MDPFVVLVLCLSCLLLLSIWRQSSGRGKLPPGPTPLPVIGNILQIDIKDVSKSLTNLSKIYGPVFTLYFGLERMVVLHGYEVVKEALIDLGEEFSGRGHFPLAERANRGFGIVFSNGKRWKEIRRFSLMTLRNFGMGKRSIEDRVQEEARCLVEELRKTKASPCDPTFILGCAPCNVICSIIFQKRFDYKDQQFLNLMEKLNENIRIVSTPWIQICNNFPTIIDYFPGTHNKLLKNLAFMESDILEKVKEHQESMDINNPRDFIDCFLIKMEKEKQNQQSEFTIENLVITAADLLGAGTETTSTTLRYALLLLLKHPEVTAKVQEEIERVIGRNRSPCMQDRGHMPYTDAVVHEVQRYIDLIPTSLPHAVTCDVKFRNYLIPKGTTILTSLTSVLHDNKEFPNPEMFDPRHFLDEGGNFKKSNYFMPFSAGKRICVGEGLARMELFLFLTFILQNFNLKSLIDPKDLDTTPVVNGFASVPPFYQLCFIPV
Procedure, shortened: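 Inhibition of CYP2C19 was scored from loss of luminescence in a P450-Glo proluciferin substrate assay, NADPH-started and run 1 h at 37C, with ketoconazole as positive control.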

[5] = molecular target: Cytochrome P450 1A2 (Homo sapiens) (UniProt P05177); experiment: Cytochrome P450 Family 1 Subfamily A Member 2 (CYP1A2) small molecule antagonists: luciferase reporter qHTS assay (AID 1671199); further: nearly all actives have a fitted effect of over 50% in size
Cytochrome P450 1A2 (Homo sapiens), sequence (P05177 whole entry, looked up): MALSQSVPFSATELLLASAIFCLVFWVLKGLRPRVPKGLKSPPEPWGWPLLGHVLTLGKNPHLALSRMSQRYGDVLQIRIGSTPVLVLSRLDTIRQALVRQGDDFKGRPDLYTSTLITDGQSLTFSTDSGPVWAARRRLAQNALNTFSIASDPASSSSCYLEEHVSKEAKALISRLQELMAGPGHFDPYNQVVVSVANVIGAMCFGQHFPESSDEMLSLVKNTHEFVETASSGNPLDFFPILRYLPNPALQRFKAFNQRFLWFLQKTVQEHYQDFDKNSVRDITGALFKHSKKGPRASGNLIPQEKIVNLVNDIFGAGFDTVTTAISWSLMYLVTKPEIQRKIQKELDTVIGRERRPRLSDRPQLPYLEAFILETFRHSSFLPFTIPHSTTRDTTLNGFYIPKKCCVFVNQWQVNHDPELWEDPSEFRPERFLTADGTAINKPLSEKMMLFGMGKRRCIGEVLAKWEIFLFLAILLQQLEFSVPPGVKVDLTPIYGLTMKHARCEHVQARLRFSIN
Procedure, shortened: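 Signal from luciferin formed by CYP1A2 from a proluciferin substrate is read as luminescence, expressed in relative luminescence units. Compounds sit with enzyme 10 min, NADPH-driven reaction runs 1 h, all at room temperature.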

[6] = molecular target: Voltage-gated inwardly rectifying potassium channel KCNH2 (Homo sapiens) (UniProt Q12809); experiment: Human Ether-a-go-go-Related Gene (hERG) channel small molecule antagonists: fluorescence cell-based qHTS assay (AID 1671200); further: nearly all actives have a fitted effect of over 50% in size
Voltage-gated inwardly rectifying potassium channel KCNH2 (Homo sapiens), sequence (Q12809 whole entry, looked up): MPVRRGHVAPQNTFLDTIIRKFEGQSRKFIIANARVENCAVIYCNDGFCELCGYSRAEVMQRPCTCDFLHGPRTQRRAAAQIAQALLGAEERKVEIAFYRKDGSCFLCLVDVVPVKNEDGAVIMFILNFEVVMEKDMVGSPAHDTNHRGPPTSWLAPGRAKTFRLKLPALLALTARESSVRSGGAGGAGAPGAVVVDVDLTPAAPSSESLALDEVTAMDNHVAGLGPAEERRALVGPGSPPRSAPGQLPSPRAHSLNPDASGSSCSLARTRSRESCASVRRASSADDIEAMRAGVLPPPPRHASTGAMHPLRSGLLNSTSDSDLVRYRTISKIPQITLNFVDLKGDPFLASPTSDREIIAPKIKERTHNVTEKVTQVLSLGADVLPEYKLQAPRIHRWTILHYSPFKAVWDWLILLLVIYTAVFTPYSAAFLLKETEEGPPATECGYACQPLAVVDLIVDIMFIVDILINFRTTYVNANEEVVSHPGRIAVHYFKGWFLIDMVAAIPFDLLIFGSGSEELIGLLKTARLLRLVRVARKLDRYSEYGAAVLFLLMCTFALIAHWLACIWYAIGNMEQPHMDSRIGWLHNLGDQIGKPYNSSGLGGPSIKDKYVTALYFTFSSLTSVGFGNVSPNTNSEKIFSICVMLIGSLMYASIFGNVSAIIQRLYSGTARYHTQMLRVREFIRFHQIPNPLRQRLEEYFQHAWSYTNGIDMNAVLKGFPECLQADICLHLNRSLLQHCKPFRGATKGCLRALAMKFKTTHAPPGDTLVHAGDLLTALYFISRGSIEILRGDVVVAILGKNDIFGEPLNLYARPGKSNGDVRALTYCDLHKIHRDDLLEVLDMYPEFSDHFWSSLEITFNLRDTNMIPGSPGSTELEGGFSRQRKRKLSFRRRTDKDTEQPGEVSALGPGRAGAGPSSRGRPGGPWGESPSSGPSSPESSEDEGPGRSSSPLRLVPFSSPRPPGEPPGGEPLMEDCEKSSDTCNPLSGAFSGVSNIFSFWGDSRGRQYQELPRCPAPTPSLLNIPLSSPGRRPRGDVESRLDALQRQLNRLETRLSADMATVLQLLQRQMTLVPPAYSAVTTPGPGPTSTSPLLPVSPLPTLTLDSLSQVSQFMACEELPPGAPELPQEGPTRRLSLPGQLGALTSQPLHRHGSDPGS
Procedure, shortened: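 Channel function was assessed by thallium flux. Cells seeded the previous day and kept at 37 C took up FluxOR II dye over 1 h in the dark at room temperature, then sat another 10 min before stimulation.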

[7] = molecular target: Cytochrome P450 3A4 (Homo sapiens) (UniProt P08684); experiment: Cytochrome P450 Family 3 Subfamily A Member 4 (CYP3A4) small molecule antagonists: luciferase reporter qHTS assay (AID 1671201); further: nearly all actives have a fitted effect of over 50% in size
Cytochrome P450 3A4 (Homo sapiens), sequence (P08684 whole entry, looked up): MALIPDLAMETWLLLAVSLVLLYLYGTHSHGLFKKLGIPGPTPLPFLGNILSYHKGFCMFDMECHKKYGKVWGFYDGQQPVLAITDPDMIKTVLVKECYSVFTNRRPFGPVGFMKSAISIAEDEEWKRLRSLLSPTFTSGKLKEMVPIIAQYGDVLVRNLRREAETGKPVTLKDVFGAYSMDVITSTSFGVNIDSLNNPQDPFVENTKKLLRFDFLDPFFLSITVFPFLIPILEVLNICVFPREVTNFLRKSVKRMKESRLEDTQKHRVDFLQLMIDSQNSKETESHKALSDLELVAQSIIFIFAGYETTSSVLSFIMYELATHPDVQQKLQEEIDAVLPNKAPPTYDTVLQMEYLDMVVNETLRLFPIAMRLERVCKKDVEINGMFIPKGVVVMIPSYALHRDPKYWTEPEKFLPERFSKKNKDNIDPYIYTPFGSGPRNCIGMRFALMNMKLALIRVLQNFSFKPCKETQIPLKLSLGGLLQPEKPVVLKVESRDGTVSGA
Procedure, shortened: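 Compounds in DMSO were pin-transferred onto CYP3A4 enzyme-substrate mix and held 10 min at room temperature. NADPH regenerating solution started the reaction for 1 h; luciferin detection reagent stopped it, and luminescence was read after 20 min.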

[8] = molecular target: Cytochrome P450 2C9 (Homo sapiens) (UniProt P11712); experiment: Cytochrome P450 Family 2 Subfamily C Member 9 (CYP2C9) small molecule antagonists: luciferase reporter qHTS assay (AID 1671198); further: nearly all actives have a fitted effect of over 50% in size
Cytochrome P450 2C9 (Homo sapiens), sequence (P11712 whole entry, looked up): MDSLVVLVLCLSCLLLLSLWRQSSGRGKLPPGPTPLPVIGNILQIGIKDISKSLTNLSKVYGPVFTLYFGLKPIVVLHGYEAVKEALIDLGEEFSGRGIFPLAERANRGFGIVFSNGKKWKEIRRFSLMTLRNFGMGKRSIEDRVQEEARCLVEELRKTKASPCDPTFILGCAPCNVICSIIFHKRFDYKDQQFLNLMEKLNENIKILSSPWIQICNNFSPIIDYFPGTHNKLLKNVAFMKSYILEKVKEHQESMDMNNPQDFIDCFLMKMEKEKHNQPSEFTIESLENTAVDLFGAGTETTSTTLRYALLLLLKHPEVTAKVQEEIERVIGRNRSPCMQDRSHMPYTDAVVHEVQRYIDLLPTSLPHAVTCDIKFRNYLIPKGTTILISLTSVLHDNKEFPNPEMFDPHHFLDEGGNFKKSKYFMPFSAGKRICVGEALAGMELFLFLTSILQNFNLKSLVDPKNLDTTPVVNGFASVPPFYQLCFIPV
Procedure, shortened: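 CYP2C9 activity was measured with a P450-Glo proluciferin substrate. Enzyme–substrate mix was held with compound for 10 min at room temperature, then NADPH regeneration solution was added for 1 h at 37C. Luciferin product was read as luminescence.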
Potency means the concentration at half of the fitted maximal effect.

Row | SMILES | Potency [1] | Potency [2] | Potency [3] | Potency [4] | Potency [5] | Potency [6] | Potency [7] | Potency [8]
1 | O=c1oc2ccccc2c(O)c1Cc1c(O)c2ccccc2oc1=O | inactive | inactive | inactive | inactive | 24.5 µM (active) | inactive | inactive | 
2 | ClCc1ccc(Cl)cc1Cl | inactive | inactive | inactive |  |  | inactive | inactive | inactive
3 | CC(C)C1CCC(Cc2ccc(Cl)cc2)C1(O)Cn1cncn1 (stereo unspecified) | inactive | inactive |  | 0.353 µM (active) | 31.4 µM (active) | 34.3 µM (active) | 0.0498 µM (active) | 0.789 µM (active)
4 | SCc1ccco1 | inactive | inactive |  | 39.9 µM (active) | 35.6 µM (active) | inactive |  | 35.6 µM (active)
5 | CCCCCCCCCCCCCCC(Br)C(=O)O (stereo unspecified) | inactive | inactive | inactive | inactive |  | inactive | inactive | 
6 | FC(Cl)(Cl)Cl | inactive | inactive | inactive |  |  | inactive | inactive | inactive
7 | BrCC(Br)c1ccccc1 (stereo unspecified) | inactive | inactive | 12.6 µM (active) |  |  | inactive | inactive | 
8 | CCCCCCCCCCCCCN1CC(C)OC(C)C1 (stereo unspecified) | inactive | inactive | 22.4 µM (active) | inactive | inactive | 13.8 µM (active) | inactive | 
9 | O=C1c2ccccc2C(=O)C1C(=O)C(c1ccccc1)c1ccc(Cl)cc1 (stereo unspecified) | inactive | inactive |  | 17.8 µM (active) | 20 µM (active) | inactive | inactive | 0.0252 µM (active)
10 | C[C@]12CC[C@H]3[C@@H](CCC4=CC(=O)CC[C@@]43C)[C@@H]1CC[C@@H]2O | inactive | inactive | inactive | inactive |  |  | inactive | 
11 | C=CC(=O)OCCCCOC(=O)C=C | inactive | inactive | inactive |  | 35.6 µM (active) | inactive | inactive | 
12 | O=c1c(C2CC(c3ccc(-c4ccc(Br)cc4)cc3)Cc3ccccc32)c(O)sc2ccccc12 (stereo unspecified) | inactive | inactive | inactive |  | inactive | inactive | inactive | 5.49 µM (active)
13 | O=[N+]([O-])c1cc(C(F)(F)F)c(Cl)c([N+](=O)[O-])c1Cl | inactive | inactive | inactive |  | 11.2 µM (active) | 27.5 µM (active) | 56.4 µM (active) | 12.6 µM (active)
14 | O=c1ssc(Cl)c1Cl | inactive | inactive | 63.3 µM (active) |  | 35.6 µM (active) | 49 µM (active) | 63.3 µM (active) | 39.9 µM (active)
15 | Nc1ccc(Cl)cc1C(=O)c1ccccc1 | inactive | inactive |  | 15.9 µM (active) | 15.9 µM (active) |  |  | 39.9 µM (active)
16 | Clc1ccc(COC(Cn2ccnc2)c2ccc(Cl)cc2Cl)cc1 (stereo unspecified) | inactive | inactive | 663 nM (active) and 224 nM (active) and 490 nM (active) | 166 nM (active) and 89 nM (active) and 246 nM (active) | 1.87 µM (active) and 1.78 µM (active) and 911 nM (active) |  |  | 
17 | OC(Cc1ccccc1Cl)(Cn1cncn1)C1(Cl)CC1 (stereo unspecified) | inactive | inactive |  | 1.26 µM (active) | 0.796 µM (active) | inactive | 0.2 µM (active) | 2 µM (active)
18 | C1CCC2CCCCC2C1 (stereo unspecified) | inactive | inactive |  | inactive | inactive | inactive | inactive | inactive
19 | O=[N+]([O-])c1c2ccccc2cc2ccccc12 | inactive | inactive |  | 11.1 µM (active) | 0.3 µM (active) | inactive |  | 11.1 µM (active)
20 | Cc1c(Cl)c(=O)oc2cc(OP(=O)(OCCCl)OCCCl)ccc12 | 0.275 µM (active) | 3.09 µM (active) | 3.47 µM (active) | 2.19 µM (active) |  |  | inactive | 3.89 µM (active)
21 | CCN(CC)C(=S)[S-].CCN(CC)C(=S)[S-].[Zn+2] | inactive | inactive |  | 49.8 µM (active) | inactive | 8.63 µM (active) |  | 15.8 µM (active)
22 | CCOC(=O)OC1=C(c2cc(C)ccc2C)C(=O)NC12CCC(OC)CC2 (stereo unspecified) | inactive | inactive | inactive |  | 44.8 µM (active) | inactive | 1.12 µM (active) | 
23 | Cc1ccc(C(=O)Cl)cc1 | inactive | inactive | inactive |  | inactive | inactive |  | inactive
24 | CCOC(=O)c1ccccc1S(=O)(=O)NC(=O)Nc1nc(Cl)cc(OC)n1 | inactive | inactive | inactive |  | inactive | inactive |  | inactive
25 | COC(=O)N(C(=O)N1COC2(C(=O)OC)Cc3cc(Cl)ccc3C2=N1)c1ccc(OC(F)(F)F)cc1 (stereo unspecified) | inactive | inactive |  | 0.195 µM (active) | inactive | inactive | 5.49 µM (active) | 4.9 µM (active)
